Screening results (PubChem BioAssay)
Many of the other results were omitted from the sample, so hits are more common in it than they were.
ALR H2O2 inh = inhibitors of human ALR sulfhydryl oxidase, primary screen, biochemical, H2O2 detection, HRP-luminol luminescence, single point; FAD-linked sulfhydryl oxidase ALR (Homo sapiens), P55789; hit rate 3.8% among 290,000; purified ALR, DTT oxidation; inhibition, % (no concentration beside the values);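 active means mean replicate inhibition above about 79%, with every replicate also reaching it, limit read from the data; inconclusive means only one of the two criteria met; inactive means mean below limit and not every replicate reaching it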
Target sequence (P55789 whole entry, looked up): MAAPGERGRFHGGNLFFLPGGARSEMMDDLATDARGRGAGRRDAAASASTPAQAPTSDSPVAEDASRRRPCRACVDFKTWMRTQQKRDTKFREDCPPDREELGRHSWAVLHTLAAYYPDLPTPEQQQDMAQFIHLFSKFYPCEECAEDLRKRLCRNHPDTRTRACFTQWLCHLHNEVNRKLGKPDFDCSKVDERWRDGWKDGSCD
PglD inh = C. jejuni PglD acetyltransferase inhibitors, primary screen, biochemical, DTNB colorimetric, single point; inhibition, % at 12.5 µM; purified PglD enzyme, DTNB colorimetric CoA detection; UDP-N-acetylbacillosamine N-acetyltransferase PglD (Campylobacter jejuni); AID 602405, 2012; hit rate 0.098% among 360,000; in the data active means inhibition above about 16%, passing the limit was not always enough; inconclusive means no clear call, values can overlap the other calls
ERp5 block = inhibitors of ERp5-driven insulin aggregation, primary screen, biochemical, turbidity, absorbance 650 nm, single point | 90 min | inhibition, % at 9.99 µM | hit rate 0.05% among 350,000 | Protein disulfide-isomerase A6 (Homo sapiens), Q15084;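 active means mean replicate inhibition above about 25%, with every replicate also reaching it, limit read from the data, passing the limit was not always enough; inconclusive means only one of those two criteria met; inactive means neither criterion met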
PDI turbidity = inhibitors of human PDI, primary screen, biochemical, turbidity, single point, plate reader; PDI insulin aggregation turbidity, A650, 90 min; Protein disulfide-isomerase (Homo sapiens), P07237; hit rate 0.052% among 350,000; inhibition, % at 10 µM;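 active means mean inhibition across replicates of 30% or more, whatever share of single replicates reach that level; inconclusive means mean inhibition below 30% while every single replicate reaches 30%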
Target sequence (P07237 whole entry, looked up): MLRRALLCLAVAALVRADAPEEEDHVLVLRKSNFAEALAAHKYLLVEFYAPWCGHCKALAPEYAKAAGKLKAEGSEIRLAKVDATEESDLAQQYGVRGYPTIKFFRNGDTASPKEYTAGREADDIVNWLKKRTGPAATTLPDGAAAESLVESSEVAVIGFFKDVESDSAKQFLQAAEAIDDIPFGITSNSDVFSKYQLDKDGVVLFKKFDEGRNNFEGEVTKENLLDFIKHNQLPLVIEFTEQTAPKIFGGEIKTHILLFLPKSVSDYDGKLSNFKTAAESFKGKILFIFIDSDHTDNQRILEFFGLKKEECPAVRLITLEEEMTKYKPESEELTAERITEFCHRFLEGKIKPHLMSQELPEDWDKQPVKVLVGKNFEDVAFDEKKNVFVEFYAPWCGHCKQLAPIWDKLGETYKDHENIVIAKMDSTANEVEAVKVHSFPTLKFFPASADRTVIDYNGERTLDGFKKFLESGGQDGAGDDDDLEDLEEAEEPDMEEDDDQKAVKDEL
ARNT-TACC3 inh = disruptors of ARNT/TACC3 protein interaction, primary screen, biochemical, AlphaScreen, single concentration; Transforming acidic coiled-coil-containing protein 3 (Homo sapiens), Q9Y6A5; AlphaScreen His-ARNT PAS-B/GST-TACC3 binding, luminescence; TACC3 fragment carries E629A point mutation; inhibition, % at 9.99 µM; hit rate 0.66% among 390,000;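 active means mean inhibition of replicates at least 50% and at least half of replicates each reaching 50%; inconclusive means half or more replicates reach 50% but mean below 50%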
CendR NRP1 mod = modulators of CendR peptide binding to NRP-1, primary screen, biochemical, fluorescence polarization, uHTS; hit rate 0.85% among 360,000; inhibition, % at 25 µM; FAM-RPARPAR peptide binding to NRP-1; Neuropilin-1 (Homo sapiens), O14786;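 active means inhibition or corrected inhibition above about 18%, plus a signal ratio from 0.5 to 1.5, limit read from the data, passing the limit was not always enough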
Each line names hits and unclear results; the compound was inactive in the other large screens.

CC(C)NC(=O)Nc1ccc2c(c1)CC(=O)N([C@@H](C)CO)C[C@H](C)[C@@H](CN(C)CC1CC1)O2	none (no result: ALR H2O2 inh, PDI turbidity, CendR NRP1 mod)
COc1cc(-c2cc(=O)c3c(O)cc(O)cc3o2)ccc1O	none (no result: ERp5 block, PDI turbidity, ARNT-TACC3 inh)
O=C(C[C@H]1C[C@H]2c3cc(NC(=O)c4cccnc4)ccc3O[C@H]2[C@H](CO)O1)NCc1cccc(F)c1	none (no result: ALR H2O2 inh, PDI turbidity, CendR NRP1 mod)
COc1ccc(-c2ccc([C@@H]3[C@@H](CO)N4C(=O)CNC[C@@H]34)cc2)cc1	none (no result: ALR H2O2 inh, PglD inh, PDI turbidity, ARNT-TACC3 inh, CendR NRP1 mod)
COc1ccc(SC[C@H](Cc2ccccc2)N2CC[C@@H](C(C)(C)C)CCC2=O)cc1	ALR H2O2 inh 98.8
CCOc1cc(C2Nc3ccccc3NC3=C2C(=O)CC(C)(C)C3)ccc1O (stereo unspecified)	ALR H2O2 inh 89.8
COc1ccc(-c2nc(SC(CC(=O)NCCN3CCOCC3)c3cccs3)n[nH]2)cc1 (stereo unspecified)	ALR H2O2 inh 97
C=CCNC(=S)NNC(=O)c1cc(O)ccc1O	ALR H2O2 inh 99 (no result: ARNT-TACC3 inh)
CCN(CC)c1ccc(C2NC(=O)NC(C)=C2C(=O)Nc2ccccc2)cc1 (stereo unspecified)	ALR H2O2 inh 99
CO[C@H]1CN(C)C(=O)c2cc(NC(=O)c3ccccc3)ccc2OC[C@H](C)N(C(=O)C2CC2)C[C@@H]1C	none (no result: ALR H2O2 inh, PDI turbidity, CendR NRP1 mod)
Cc1cccc(NC(=O)CSCC(=O)N(C)CC(=O)Nc2cccc(F)c2)c1	none
COc1cc(O)c(C(CCN2CCCC(C)C2)c2ccc(N(C)C)cc2)c(OC)c1 (stereo unspecified)	ALR H2O2 inh 98
CO[C@H]1CN(C)C(=O)c2cc(NS(=O)(=O)Cc3ccccc3)ccc2OC[C@@H](C)NC[C@H]1C	none (no result: ALR H2O2 inh, PDI turbidity, CendR NRP1 mod)
C=CCC(CC(O)COCCC)C(=O)NNC(=S)Nc1ccccc1 (stereo unspecified)	ALR H2O2 inh 98 (no result: PglD inh)
O=S(=O)(Nc1ccc(NS(=O)(=O)c2ccccc2)c(Cl)c1)c1ccccc1	none (no result: ALR H2O2 inh)
COc1cccc(C2CC(c3ccccc3Cl)n3ncnc3N2)c1 (stereo unspecified)	CendR NRP1 mod 30.1 (no result: ERp5 block)
CSc1nc(-c2ccco2)nn1C(=O)c1ccc(C)cc1	ALR H2O2 inh 97.2 (no result: PDI turbidity)
CCn1cc(/C=C(\NC(=O)c2ccc(OC)cc2)C(=O)N2CCN(C)CC2)c2ccccc21	ARNT-TACC3 inh 48 (no result: ALR H2O2 inh)
COc1ccc([Si](C)(C)[C@@H]2[C@@H](CCO)O[C@]3(C(=O)N(Cc4cccc(NC(C)=O)c4)c4ccccc43)[C@H]2C)cc1	none (no result: ALR H2O2 inh, PDI turbidity, CendR NRP1 mod)
CO[C@H]1CN(C)C(=O)c2cc(NS(=O)(=O)c3ccc(C)cc3)ccc2OC[C@@H](C)N(Cc2nccs2)C[C@H]1C	none (no result: ALR H2O2 inh, PDI turbidity, CendR NRP1 mod)
COCC(=O)Nc1ccc2c(c1)OC[C@@H](C)N(CCC(F)(F)F)C[C@H](C)[C@H](OC)CN(C)C2=O	none (no result: ALR H2O2 inh, PDI turbidity, CendR NRP1 mod)
O=C(N/N=C\c1ccc(Cl)cc1)c1sccc1-n1cccc1	none (no result: ALR H2O2 inh, ERp5 block)
COCCNC(=S)N/N=C(\C)CCc1ccc2c(c1)OCO2	none
CN(C)C(=O)CSc1nnc([C@H](Cc2c[nH]c3ccccc23)NC(=O)OC(C)(C)C)o1	PDI turbidity 45 (no result: ERp5 block)
O=C(C[C@@H]1CC[C@@H]2[C@H](COC[C@@H](O)CN2C(=O)c2ccccc2)O1)N1CCOCC1	none (no result: ALR H2O2 inh, PDI turbidity, CendR NRP1 mod)
COc1ccc(OCc2nc(N)nc(Nc3cccc(C)c3C)n2)cc1	CendR NRP1 mod 26 (no result: ALR H2O2 inh, ERp5 block)
O=C(NC1CCCC1)c1ccc(COCC(F)(F)C(F)F)o1	ALR H2O2 inh 98.5 (no result: PglD inh)
O=C(CSc1nc(NS(=O)(=O)c2ccccc2)cc(=O)[nH]1)Nc1cccc(C(F)(F)F)c1	none (no result: ALR H2O2 inh)
N#C[C@H]1[C@@H](c2ccc(C3=CCCCC3)cc2)[C@H](CO)N1C(=O)CN1CCOCC1	none (no result: ALR H2O2 inh, PDI turbidity, CendR NRP1 mod)
CCNC(=O)C[C@H]1CC[C@@H]2[C@@H](COc3ccc(NC(=O)Nc4cccc(C)c4)cc3C(=O)N2C)O1	none (no result: ALR H2O2 inh, PDI turbidity, CendR NRP1 mod)
C[C@H]1CCC[C@@]2(O[C@@H](CCO)C[C@@H](O)[C@@H]2O)O1	CendR NRP1 mod 25 (no result: ALR H2O2 inh)
CC=Cc1ccc2n(c1=O)C[C@H]1[C@H](CO)[C@@H](C(=O)NCCN3CCCC3)N(C(=O)NCCC)[C@@H]21 (mixture of isomers)	none (no result: ALR H2O2 inh, PDI turbidity, CendR NRP1 mod)
C[C@H]1CN([C@@H](C)CO)C(=O)c2cccc(NC(=O)Nc3ccccc3)c2O[C@H]1CN(C)Cc1ccc(-c2ccccc2)cc1	none (no result: ALR H2O2 inh, PDI turbidity, CendR NRP1 mod)
COc1ccccc1NS(=O)(=O)c1cc(-c2cnc(C3CC3)o2)ccc1C	CendR NRP1 mod 22
COc1ccccc1CNC(=O)C[C@@H]1C[C@@H]2c3cc(NC(=O)Nc4ccccc4F)ccc3O[C@@H]2[C@@H](CO)O1	none (no result: ALR H2O2 inh, PDI turbidity, CendR NRP1 mod)
CN1C(=O)CC(N2CCN(c3ccc(Cl)cc3)CC2)C1=O (stereo unspecified)	ALR H2O2 inh 98 (no result: PglD inh)
CC1(C)Cc2ccccc2-c2nnc(SCc3ccccc3)n21	none (no result: ALR H2O2 inh)
Cc1ccc(S(=O)(=O)Cc2ccc(C(=O)N3CCN(c4ccccn4)CC3)o2)cc1	ALR H2O2 inh 97.5
O=C(Nc1nc(-c2ccccc2)cs1)c1ccco1	none (no result: ALR H2O2 inh)
CCn1c(COc2c(C)cccc2C)nnc1SCC(=O)N1CCN(c2ccccc2)CC1	CendR NRP1 mod 37 (no result: ERp5 block)
O=C(C[C@H]1CC[C@@H]2[C@H](COC[C@@H](O)CN2Cc2cccc(C(F)(F)F)c2)O1)NCc1ccncc1	none (no result: ALR H2O2 inh, PDI turbidity, CendR NRP1 mod)
COc1cc(CN(CC2CCCO2)C(=O)c2cccs2)cc(OC)c1OC (stereo unspecified)	CendR NRP1 mod 26.0
CCCNC(=O)Nc1ccc2c(c1)OC[C@@H](C)N(C(=O)C1CC1)C[C@H](C)[C@@H](OC)CN(C)C2=O	none (no result: ALR H2O2 inh, PDI turbidity, CendR NRP1 mod)
COc1ccc2cc(C(=O)NCc3ccccc3)c(=Nc3ccc(C(=O)O)cc3)oc2c1	CendR NRP1 mod 45.9 (no result: PglD inh)
CN(C)S(=O)(=O)c1cccc(NC(=S)N/N=C/c2cccc(O)c2)c1	none (no result: PglD inh)
Cc1cc(=O)[nH]c(SCC(=O)Nc2ccc(S(=O)(=O)N3CCCCC3)cc2)n1	ALR H2O2 inh 98 (no result: ERp5 block)
COCCCOc1ccnc(CS(=O)c2nc3ccccc3[nH]2)c1C (stereo unspecified)	none
COc1ccc(NCC(O)Cn2cnc3c2c(=O)n(C)c(=O)n3C)cc1 (stereo unspecified)	ALR H2O2 inh 98 (no result: PglD inh)
CCC(=O)N1CCC2(CC1)CN(C(=O)Cc1ccccc1)[C@@H](CO)c1c2c2ccc(OC)cc2n1C	none (no result: ALR H2O2 inh, PglD inh, PDI turbidity, ARNT-TACC3 inh, CendR NRP1 mod)
O=S(=O)(c1ccccc1)c1cnc(-c2cccnc2)nc1-c1ccc(Cl)c(Cl)c1	CendR NRP1 mod 20.4 (no result: ERp5 block)
CC(C)C1=C2CCCCC2NC(=O)N1 (stereo unspecified)	CendR NRP1 mod 28
CCc1sc(NC(C)=O)nc1-c1ccccc1	none (no result: ARNT-TACC3 inh)
O=C(COC(=O)c1ccc([N+](=O)[O-])s1)NNC(=O)c1ccccc1	ARNT-TACC3 inh 42.1 (no result: ERp5 block)
C[C@@H]1O[C@@H](O[C@H]2[C@H](O)[C@@H](O)[C@H](Oc3c(-c4ccc(O)c(O)c4)oc4cc(O)cc(O)c4c3=O)O[C@@H]2CO)[C@H](O)[C@H](O)[C@H]1O	ALR H2O2 inh 96.1, PDI turbidity 67.3
